A selection: hits, their analogues and other compounds. The true share with any hit is near 9.2%.
ELG1 genotoxic = inducers of genotoxicity in HEK293T ELG1-luciferase cells. Potency, µM (top dose mostly 46 µM), for inactives: at the highest dose activity change, positive = activation, usual class: activators. 330,000 tested, 1.3% active. HEK293T ELG1-luciferase reporter, luminescence, 16 h; also: % of control where 0% means no effect; nearly all actives have a fitted effect of over 60% in size
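HEK293T cells expressing luciferase-tagged ELG1 were treated with compound or DMSO for 16 hr at 37°C. Luciferase activity was then read after 30 min with ONE-Glo at room temperature; rising signal flags genetic stress.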
ELG1 DNA repair = ELG1-dependent DNA repair inhibition. Potency, µM (titrated, usually from 46.1 µM), without a hit: at the highest dose activity change, negative = inhibition, usual class: inhibitors. HEK293T ELG1-luciferase reporter, luminescence, 16 h; DNA damage induced by 5-fluorouridine. 330,000 tested, 2.3% active; also: % is scaled to controls: 0 for no effect and ±100 for the full control effect; nearly all actives have a fitted effect of over 55% in size
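HEK293T cells expressing luciferase-tagged ELG1 (2,000/well) received 5-Fluorouridine plus compound or DMSO for 16 hr at 37 °C. Luciferase was read by ONE-Glo luminescence after 30 min at room temperature.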
SMN2 splice enh = increases expression of the SMN2 splice variant; AID 1458; 210,000 tested, 2.8% active; HEK293 SMN2-luciferase splicing reporter, luminescence, 30-36 h; Potency, µM (series often up to 46.1 µM), for inactives: top-dose activity change, positive = activation, hits mostly activators; also: % of control where 0% means no effect; nearly all actives have a fitted effect of over 55% in size
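qHTS luciferase splicing reporter: luminescence rises when SMN2 exon 7 is included in transfected HEK293 cells. Compound exposure lasted 30-36 h at 37C, with 4.5 mM final sodium butyrate as control, followed by a ONE-Glo read.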
Rab9 prom act = Rab9 promoter activation | Huh7 Rab9 promoter-luciferase reporter, luminescence, 24 h | Potency, µM (top dose mostly 9.22 µM), for the others: at the top dose activation, negative = inhibition, hits mostly activators | 320,000 tested, 2.8% active | AID 485297; also: % of control where 0% means no effect; nearly all actives have a fitted effect of over 60% in size
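Luminescence read-out: Huh7 cells stably expressing Rab9-luciferase, treated 24 h with compound at 37 °C, then lysed with luciferase reagent for 10 min at ambient before reading.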
NPC1 promoter act = activators of NPC1 promoter | Huh7 NPC1 promoter luciferase reporter, 24 h | Potency, µM (highest dose often 9.22 µM), for the others: at the highest dose activation, actives largely listed as activators | 320,000 tested, 2.4% active; also: % of control where 0% means no effect; nearly all actives have a fitted effect of over 60% in size
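Luminescence from an NPC1 promoter-driven luciferase reporter in stably transfected Huh7 cells was measured after 24 h compound treatment at 37 °C, followed by 10 min ambient incubation with luciferase detection reagent.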
FLuc modulator = firefly luciferase modulation, counter-screen for miR-21 project. P08659. purified FLuc, Km substrates, luminescence inhibition. Potency, µM (series often up to 57.5 µM), without a hit: top-dose activity change, negative = inhibition, actives largely listed as inhibitors. 360,000 tested, 6.9% active. AID 588342;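 also: plate controls were vehicle for no effect and reference inhibitor for full effect; nearly all actives have a fitted effect of over 55% in size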
Target sequence (P08659 whole entry, looked up): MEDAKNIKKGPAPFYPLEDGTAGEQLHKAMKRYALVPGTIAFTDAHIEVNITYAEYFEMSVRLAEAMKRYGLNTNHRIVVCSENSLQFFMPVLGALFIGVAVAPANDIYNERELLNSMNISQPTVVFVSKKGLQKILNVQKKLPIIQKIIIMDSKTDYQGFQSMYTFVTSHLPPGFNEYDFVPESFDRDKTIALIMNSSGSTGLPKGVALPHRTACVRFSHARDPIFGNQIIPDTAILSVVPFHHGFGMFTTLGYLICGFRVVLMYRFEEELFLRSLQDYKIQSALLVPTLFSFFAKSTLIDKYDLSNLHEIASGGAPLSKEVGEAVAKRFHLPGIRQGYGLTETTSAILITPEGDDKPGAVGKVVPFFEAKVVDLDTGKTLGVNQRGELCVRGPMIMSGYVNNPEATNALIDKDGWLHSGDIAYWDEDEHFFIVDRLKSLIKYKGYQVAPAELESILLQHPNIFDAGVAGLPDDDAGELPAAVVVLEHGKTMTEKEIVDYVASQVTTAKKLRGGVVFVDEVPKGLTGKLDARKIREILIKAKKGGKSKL
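Biochemical qHTS of compounds, final roughly 60 µM downward over six points, against 10 nM purified firefly luciferase using Km concentrations of substrates (10 uM D-luciferin, 10 uM ATP) in Tris acetate pH 7.5 buffer; luminescence output.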
Starred values were filed as active, the others as inactive; [ ] = dose if it differs, or a comment. Calls follow the shape of the dose curve; as a rule, active = well fitted curve in the direction sought with a large enough effect; inconclusive = small, poorly fitted or top-dose-only effect, or another doubt; inactive = no such curve, though single readings can be large; an effect the other way counts as inactive or inconclusive. Potency is read from the fitted curve at half-maximal effect.

For CN(Cc1ccsc1)C(=O)CCc1nnc(Cc2c[nH]c3ccccc23)o1 the results were ELG1 genotoxic 3%, ELG1 DNA repair 11%, Rab9 prom act -2%, NPC1 promoter act -2% and FLuc modulator -13%.
For CCc1ccc2nc(N3CCN(C(=O)c4ccco4)CC3)sc2c1 the results were FLuc modulator 11µM*.
For O=C(NCCCN1CCCC1=O)Nc1ccc(Br)cc1Cl the results were ELG1 genotoxic 14%, ELG1 DNA repair inconclusive, Rab9 prom act 23%, NPC1 promoter act 13% and FLuc modulator -15%.
`Cc1ccc(C)c(NC(=O)C2CCN(S(=O)(=O)c3ccc4c(c3)NC(=O)CO4)CC2)c1` gave ELG1 genotoxic -4%, ELG1 DNA repair -11%, Rab9 prom act 0%, NPC1 promoter act -1% and FLuc modulator -1%.
For Cc1ccc2c(c1)C(N1CCCC1=O)CC(c1ccco1)N2 (stereo not drawn) the results were ELG1 genotoxic inconclusive, ELG1 DNA repair inconclusive, SMN2 splice enh 13µM*, Rab9 prom act 2.2µM*, NPC1 promoter act 3.2µM* and FLuc modulator 1.2µM*.
For COCCCNC(=O)CNC(=O)c1nn(-c2ccc(OC)c(Cl)c2)c(=O)c2ccccc12 the results were ELG1 genotoxic 0%, ELG1 DNA repair -5%, Rab9 prom act 0%, NPC1 promoter act -2% and FLuc modulator -2%.
For O=C(Nc1nc2ccccc2s1)c1cc(-c2ccccc2)nn1-c1ccccc1 the results were ELG1 genotoxic -4%, ELG1 DNA repair inconclusive, SMN2 splice enh 84%, Rab9 prom act 16%, NPC1 promoter act 17% and FLuc modulator inconclusive.
`COc1ccc(C(=O)NC(NC(=O)c2ccc(OC)c(OC)c2)c2ccccc2F)cc1OC` gave ELG1 genotoxic -2%, ELG1 DNA repair 8%, SMN2 splice enh -4%, Rab9 prom act 1%, NPC1 promoter act 0% and FLuc modulator -4%.
NC(=O)C1CCN(c2ncnc3c(-c4ccccc4)nsc23)CC1 was read as ELG1 genotoxic 13%, ELG1 DNA repair inconclusive, SMN2 splice enh 12%, Rab9 prom act 3.5µM*, NPC1 promoter act 3.5µM* and FLuc modulator 11µM*.
C=CCn1c(C)cc(C(=O)COC(=O)[C@@H](NC(=O)c2ccccc2Cl)C(C)C)c1C was read as ELG1 genotoxic inconclusive, ELG1 DNA repair inconclusive, SMN2 splice enh -2%, Rab9 prom act inconclusive, NPC1 promoter act inconclusive and FLuc modulator 0.15µM*.
CCOC(=O)c1c(C)[nH]c(C(=O)OCc2ccc(F)cc2)c1C was read as ELG1 genotoxic 15µM*, ELG1 DNA repair inconclusive, Rab9 prom act 1.6µM*, NPC1 promoter act 2.2µM* and FLuc modulator 4.8µM*.
CC1=CC2=NC(=O)/C(=C\c3cc(C)n(-c4cccc(Cl)c4)c3C)C(=N)N2O1 was read as ELG1 genotoxic 5%, ELG1 DNA repair inconclusive, SMN2 splice enh -22%, Rab9 prom act 1%, NPC1 promoter act 1% and FLuc modulator inconclusive.
COC(=O)[C@@]1(Cc2ccccc2)[C@@H]2[C@@H](CC(=O)[C@H]2CC(=O)C(=O)N(C)C)CN1C(=O)c1ccccc1 was read as SMN2 splice enh -5%.
Cc1ccccc1Nc1nnc(-c2ccc(C)c(S(=O)(=O)NCC3CCCO3)c2)c2ccccc12 (stereo not drawn) was read as SMN2 splice enh 6% and FLuc modulator 1%.
For CC1(C)CC(=O)C(C=NCc2ccc3c(c2)OCO3)=C(O)C1 the results were ELG1 genotoxic 9%, ELG1 DNA repair 18%, SMN2 splice enh 1%, Rab9 prom act 7%, NPC1 promoter act 7% and FLuc modulator -3%.
Screening OC(COc1ccc(OCC(O)CN2CCCCCC2)cc1)CN1CCCCCC1 (stereo not drawn) returned ELG1 genotoxic 1%, ELG1 DNA repair 13%, SMN2 splice enh 21%, Rab9 prom act 4%, NPC1 promoter act 2% and FLuc modulator 6%.
Screening O=C(Nc1ccc([N+](=O)[O-])cn1)c1cc(-c2cccc(Br)c2)nc2ccccc12 returned ELG1 genotoxic 0%, ELG1 DNA repair 0%, SMN2 splice enh 9%, Rab9 prom act -5%, NPC1 promoter act -4% and FLuc modulator -16%.
Screening Cc1ccc(NC(=O)Cc2noc3ccccc23)cc1 returned ELG1 genotoxic inconclusive, ELG1 DNA repair inconclusive, SMN2 splice enh inconclusive, Rab9 prom act inconclusive, NPC1 promoter act inconclusive and FLuc modulator 21µM*.
O=C(Nc1nnc(SCC(=O)N2CCOCC2)s1)c1ccccc1 was read as ELG1 genotoxic inconclusive, ELG1 DNA repair inconclusive, SMN2 splice enh 14µM*, Rab9 prom act inconclusive, NPC1 promoter act 30% and FLuc modulator 2.7µM*.
COc1cc(-c2csc(NC3CCCCC3)n2)cc(OC)c1OC was read as ELG1 genotoxic -2%, ELG1 DNA repair inconclusive, Rab9 prom act 0%, NPC1 promoter act -9% and FLuc modulator inconclusive.
CCC(=O)Nc1ccc2c(c1)ncn2-c1ccccc1OC was read as ELG1 genotoxic 2%, ELG1 DNA repair 2%, SMN2 splice enh 4%, Rab9 prom act -2%, NPC1 promoter act 2% and FLuc modulator -13%.
C=CC[C@@H](Cc1ccc(F)cc1)C(=O)OC[C@@H]1CCCN1C(=O)[C@@H](CC=C)CC(=O)N[C@H](CO)Cc1ccccc1 was read as ELG1 genotoxic -9% and ELG1 DNA repair 21µM*.
For CCN(CC)c1ccc(NC(=S)NC(=O)c2ccco2)cc1 the results were ELG1 genotoxic inconclusive, ELG1 DNA repair inconclusive, SMN2 splice enh 7.9µM*, Rab9 prom act 1.6µM*, NPC1 promoter act inconclusive and FLuc modulator 15µM*.
Screening Cc1cc(NC(=O)c2ccc3c(c2)OCCO3)ccc1NC(=O)c1ccco1 returned ELG1 genotoxic 10%, ELG1 DNA repair inconclusive, SMN2 splice enh 11µM*, Rab9 prom act inconclusive, NPC1 promoter act inconclusive and FLuc modulator 0.76µM*.
For CS(=O)(=O)Nc1ccccc1C(=O)Nc1ccccc1C(=O)N1CCCC1 the results were ELG1 genotoxic -6%, ELG1 DNA repair -6%, Rab9 prom act 2%, NPC1 promoter act 4% and FLuc modulator 4%.
Screening BrC(=C\c1ccccc1)/C=N/Nc1nc2ccccc2[nH]1 returned ELG1 genotoxic 10%, ELG1 DNA repair inconclusive, SMN2 splice enh -10%, Rab9 prom act 18%, NPC1 promoter act 21% and FLuc modulator 2.7µM*.
Screening C[C@@H](SCc1ccccc1)C(=O)O returned SMN2 splice enh -6%[9.22 µM].
`Cc1cccc(C(=O)NC2=NCCS2)c1` gave ELG1 genotoxic inconclusive, ELG1 DNA repair inconclusive, Rab9 prom act 0.71µM*, NPC1 promoter act 1.3µM* and FLuc modulator 8.5µM*.

Screening data as filed in PubChem BioAssay.
